This is a sample that favours compounds with a hit; in the whole collection about 3.2% have one here.
NTR1 agonist: agonists of human NTR1, primary screen, imaging, U2OS cells, beta-arrestin-GFP, high content; Neurotensin receptor type 1 (Homo sapiens), P30989; NTR1-U2OS beta-arrestin-GFP spot imaging, agonist mode; activation, % at 20 µM; 330,000 compounds, 0.17% hits;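 active means activation at or above 40% of the spot to cytoplasm intensity ratio, with at least 20 cells analyzed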;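 further: 0% = DMSO without peptide and 100% = 100 nM NTR1 peptide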
APOBEC3A inh: APOBEC3A ssDNA deaminase inhibitors, primary screen, selectivity assay for APOBEC3G inhibitor project, biochemical, FAM/TAMRA oligo cleavage fluorescence; inhibition, % at 20 µM; 330,000 compounds, 0.41% hits; AID 493011, 2011; recombinant A3A, FAM/TAMRA ssDNA deamination fluorescence; DNA dC->dU-editing enzyme APOBEC-3A (Homo sapiens), P31941;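 active means at least 40% inhibition at 20 µM here, with at most 30% in a related deaminase screen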;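 further: plate controls were A3A with DMSO for no effect and wells lacking A3A enzyme for full effect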
Target sequence (P31941 whole entry, looked up): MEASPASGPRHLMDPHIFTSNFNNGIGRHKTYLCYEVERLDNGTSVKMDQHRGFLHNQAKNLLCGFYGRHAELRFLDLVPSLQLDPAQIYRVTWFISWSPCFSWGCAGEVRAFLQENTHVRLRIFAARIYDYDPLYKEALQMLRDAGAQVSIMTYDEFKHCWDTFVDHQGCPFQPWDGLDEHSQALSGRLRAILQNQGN
AHR act: AHR activators, primary screen, cell-based, luminescence, luciferase reporter, human. Aryl hydrocarbon receptor (Homo sapiens), P35869. AHR-responsive luciferase reporter cells. activation, % at 5 µM. 320,000 compounds, 2.5% hits. AID 2796, 2010; in the data active means activation above about 47%;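 further: 0% = vehicle wells and 100% = reference agonist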
A3G deaminase: APOBEC3G DNA deaminase inhibitors, primary screen, biochemical, fluorescence, single-stranded DNA substrate, uHTS | DNA dC->dU-editing enzyme APOBEC-3G (Homo sapiens), Q9HC16 | recombinant A3G, ssDNA deamination FAM/TAMRA fluorescence | inhibition, % at 20 µM | 330,000 compounds, 0.28% hits;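 active means inhibition of at least 40% at 20 µM, with no more than 30% in the related APOBEC3A deaminase screen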;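 further: plate controls were DMSO wells with A3G for no effect and wells lacking A3G enzyme for full effect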
Target sequence (Q9HC16 whole entry, looked up): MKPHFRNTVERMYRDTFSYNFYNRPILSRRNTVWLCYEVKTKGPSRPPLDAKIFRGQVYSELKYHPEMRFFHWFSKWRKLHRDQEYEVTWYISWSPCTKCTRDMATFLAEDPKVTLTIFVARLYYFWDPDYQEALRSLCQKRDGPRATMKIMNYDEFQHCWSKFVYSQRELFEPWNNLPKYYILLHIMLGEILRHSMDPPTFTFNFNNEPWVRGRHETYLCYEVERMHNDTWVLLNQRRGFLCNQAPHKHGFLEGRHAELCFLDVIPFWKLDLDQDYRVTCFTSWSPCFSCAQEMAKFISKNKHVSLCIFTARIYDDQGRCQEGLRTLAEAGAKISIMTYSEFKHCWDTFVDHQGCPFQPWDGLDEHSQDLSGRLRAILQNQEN
A3G conf: APOBEC3G deaminase inhibitor retest, confirmation, biochemical, fluorescence, single-stranded DNA substrate, single concentration; shares compounds with A3G deaminase; recombinant A3G ssDNA deaminase, UDG/FAM-TAMRA fluorescence; inhibition, % at 20 µM; 890 compounds, 72% hits; AID 493152, 2011;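 active means inhibition reaching a set limit in any replicate at 20 µM, the limit being 80% of the first screen's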
UDG ctr A3G: E. coli UDG inhibitors, confirmation, counter-screen for APOBEC3G inhibitor project, biochemical, single concentration, fluorescence, FAM/TAMRA oligo; shares compounds with A3G deaminase; inhibition, % at 20 µM; AID 504715, 2011; 710 tested, under 10 active; UDG counterscreen;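 active means compounds giving 40% or more inhibition at 20 µM in any one of the three replicates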;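 further: plate controls were DMSO wells with UDG and oligo for no effect and DMSO wells lacking both for full effect; inhibitors lower the FAM signal released by uracil excision and alkaline cleavage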
NTR1 ag confirm: NTR1 agonists, single-dose retest, confirmation, imaging, U2OS cells, beta-arrestin-GFP, single concentration | shares compounds with NTR1 agonist | NTR1-U2OS beta-arrestin-GFP translocation imaging | activation, % at 20 µM | 480 compounds, 38% hits;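 active means mean activation at 20 µM of at least 40%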;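 further: 0% = DMSO without peptide and 100% = 100 nM NTR1 peptide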
* = called active by the depositor; . = no result given.

SMILES	NTR1 agonist	APOBEC3A inh	AHR act	A3G deaminase	NTR1 ag confirm	others
CC1N=C2c3ccccc3N=C(SCc3cc(=O)n4cc(Cl)ccc4n3)N2C1=O (configuration not stated)	52*	18	4	-2	4
CCCn1c(SCC(=O)c2c(C)[nH]c(C)c2C(=O)OCC)nc2ccccc21	0	-1	26	-9	.
O=C1CC(c2ccccc2)Cc2nc3nc(C(F)(F)F)nn3cc21 (configuration not stated)	49*	-12	3	-20	1
O=[N+]([O-])c1cc(Cl)ccc1-c1nc(-c2ccccc2)no1	.	.	44	.	.
COc1ccccc1-c1cn[nH]c1-c1ccc(OCc2ccccc2F)cc1O	40*	1	5	-4	2
COc1ccc(NC(=S)NCCCCCC(=O)C[N+](=O)[O-])cc1	1	4	2	3	.
Nc1ncnc(Oc2cccc3cccnc23)c1[N+](=O)[O-]	0	-3	5	-8	.
Brc1ccc(-c2nc(-c3ccncc3)no2)o1	0	-4	16	-5	.
COc1ccc(OC)c2sc(NC(=O)c3ccc(Br)s3)nc12	7	-4	25	0	.
COc1cc(C(=O)N/N=C/c2ccc(OC(=O)c3ccccc3Cl)cc2)ccc1O	49*	-2	4	-6	9
CCOC(=O)C1Nc2ccc(C(F)(F)F)cc2C2c3ccccc3CC12 (configuration not stated)	56*	3	29	5	7
CC(=O)c1cc2c(cc1NC(=O)Cc1c(C)noc1C)OCO2	-2	-3	13	-7	.
O=C(NCCCN1CCOCC1)c1sc2cc(Cl)ccc2c1Cl	3	0	4	-8	.
Cc1cccc(OCc2n(CC(=O)OC3CC(C)CCC3C(C)C)c3ccccc3[n+]2C)c1 (configuration not stated)	92*	-4	0	-7	101*
CCN(CC)S(=O)(=O)c1ccc(N2CCCC2)c(NC(=O)c2ccc(N3CCCC3=O)cc2)c1	0	-4	4	-10	.
COc1ccccc1N1CCN(C(=O)C(C)NC(=O)c2cccc([N+](=O)[O-])c2)CC1 (configuration not stated)	-1	-2	2	-7	.
C=CCS(=O)(=O)N1CCC(CCOc2ccccc2)(C(=O)OCC)CC1	1	-3	1	-3	.
COC(=O)C1=C(C)N(CC2CC2)C(=NCc2cccc(C(F)(F)F)c2)N[C@H]1c1ccccc1	0	38	3	19	.
CC(C)=CCc1c(O)c(CC=C(C)C)c2c(c1O)C(=O)CC(c1ccc(O)cc1)O2 (configuration not stated)	46*	2	1	-6	39
CCCOC(=O)c1cccc(Nc2nc(-c3cccnc3)nc3ccccc23)c1	44*	-1	44	-4	44*
OC(c1nc2ccccc2[nH]1)C(O)c1nc2ccccc2[nH]1 (configuration not stated)	1	1	7	0	.
COCCNC(=O)CN1C(=O)/C(=C/c2ccccc2)Oc2ccc(C(C)(C)C)cc21	11	1	3	-6	.
COc1ccc(CCn2c(=N)c(C(=O)NC3CCCC3)cc3c(=O)n4cccc(C)c4nc32)cc1	50*	0	11	-4	39
CC1CCCC(NCC(O)COC(c2ccc(F)cc2)c2ccc(F)cc2)C1C (configuration not stated)	52*	-3	3	-1	27
O=C(c1sc2cc(Cl)ccc2c1Cl)N1CCN(CCc2ccccn2)CC1	2	1	3	0	.
SMILES	NTR1 agonist	APOBEC3A inh	AHR act	A3G deaminase	NTR1 ag confirm	others
C=CCn1c(-c2ccc3ncccc3c2)n[nH]c1=S	0	1	0	56*	.	A3G conf=60*;UDG ctr A3G=-4
CCCC(=O)Nc1ccc(Cl)c(NC(=O)c2ccco2)c1	0	-2	0	-7	.
COC(=O)c1c(NC(=O)C2SC(=NC3CCCCC3)C(C(N)=O)=C2N)sc2c1CCCC2 (configuration not stated)	43*	-1	5	0	17
COCCCn1c(=NC(=O)c2ccccc2)c(C#N)cc2c(=O)n3cccc(C)c3nc21	50*	-4	9	46*	20	A3G conf=1;UDG ctr A3G=-5
CN(C)S(=O)(=O)c1ccc(-c2csc(N/N=C/c3ccco3)n2)cc1	71*	-1	0	-2	78*
O=C(Nc1cccc(Cl)c1)c1ccncc1	-2	-3	17	-2	.
Cc1ccc(OCCN2CCN(c3nc(NCc4ccco4)c4ccccc4n3)CC2)cc1	50*	0	-2	1	32
CC(C)(CCl)C(=O)Nc1ccc(C(F)(F)F)cc1	0	-3	-1	-2	.
O=C1ON=C(c2ccc(Cl)cc2)/C1=C/c1ccc(O)cc1	66*	1	6	-1	98*
Cc1ccc2nc(/C(C#N)=C/c3ccccc3C(=O)O)[nH]c2c1	1	-8	30	-5	.
Nc1c(C(=O)Nc2ccccc2)sc2nc(-c3ccco3)ccc12	-2	14	19	8	.
CN(C)S(=O)(=O)c1ccc(-c2csc(N/N=C/c3ccc(O)cc3)n2)cc1	52*	4	-7	0	55*
COc1ccc(Cn2cc3c(-c4ccc(F)cc4)nnc-3c3cc(OC)c(OC)cc32)cc1	46*	-3	9	-4	78*
Cc1ccc(N2CCN(C(=O)C3CCCN(c4ncnc5c4nc4n5CCCCC4)C3)CC2)c(C)c1 (configuration not stated)	73*	6	0	11	29
COc1ccc(S(=O)(=O)Nc2ccc(OCC(=O)O)cc2)c2ccccc12	1	2	0	-4	.
